From PubChem
QS inhibitor: inhibitors of bacterial quorum sensing in S. aureus. S. aureus RN6390 RNAIII-GFP reporter, AIP-induced, flow cytometry 3 h. inhibition, % at 2 µM. 24,000 compounds, 0.3% hits;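 active = share of bacteria positive for the green fluorescent reporter and its mean brightness both inhibited by 50% or more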;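 note: 0% = AIP-stimulated control and 100% = unstimulated bacteria without AIP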
26S disassembly: blocks ATP-dependent breakdown of the yeast 26S proteasome | anti-FLAG beads, GFP-proteasome disassembly, flow cytometry | inhibition of disassembly, % (concentration not given with the values) | 24,000 compounds, 0.2% hits;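 active = inhibition of disassembly above about 33%, limit read from the data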;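 note: plate controls were ATP control with full disassembly for no effect and ATP-gamma-S intact proteasomes for full effect; higher percent means more bead fluorescence retained so stronger block of disassembly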
Numbers without * were called inactive; ? = inconclusive; . = no result shown. In the library only some 0.44% were active in any assay of this set; here they are far more common.

SMILES	QS inhibitor	26S disassembly
CC1(C)S[C@@H]2[C@H](NC(=O)C(C(=O)O)c3ccccc3)C(=O)N2[C@H]1C(=O)O (stereo partly specified)	-4	0
Cc1ccc(S(=O)(=O)NC(CC(=O)NCC2CCCO2)c2ccco2)cc1 (stereo unspecified)	1	0
CC(C)N=c1cc2n(-c3ccc(Cl)cc3)c3ccccc3nc-2cc1Nc1ccc(Cl)cc1	70*	-1
CC(C)COC(=O)C1C2C=CC3(CN(C4CCCC4)C(=O)C13)O2 (stereo unspecified)	1	2
Cc1ccc2[nH]c(=O)c(CN(CCN3CCOCC3)C(=O)Nc3ccc(F)cc3)cc2c1	-2	.
COc1ccc(CNC(=O)c2onc(C)c2Cl)cc1	0	124*
COc1cccc(-c2nn(C)c3sc(C(=O)NCc4ccccn4)cc23)c1	0	4
Cc1cc(NC(=O)C2CCCCC2)nc2c1c(=O)oc1ccccc12	-4	10
CCn1c2ccccc2c2nnc(SCC(=O)NC(C(=O)OC)C(C)C)nc21 (stereo unspecified)	2	2
O=C(O)CCc1cc(I)c(Oc2ccc(O)c(I)c2)c(I)c1	88*	0
Cc1noc(/C=C/c2ccco2)c1S(=O)(=O)N1CCC(C(=O)N2CCc3ccccc3C2)CC1	-2	42*
CC(C)CCOP(=O)(c1ccc(N(C)C)cc1)C(O)c1ccccc1F (stereo unspecified)	82*	0
CCCn1c(=NC(C)=O)c(C#N)cc2c(=O)n3cccc(C)c3nc21	-5	67*
CCCS(=O)(=O)N1CCCC(C(=O)NCCCN2CCN(c3ccc(F)cc3)CC2)C1 (stereo unspecified)	-4	-1
O=C(c1ccc(Br)o1)N(Cc1ccccc1)c1ccccn1	0	1
COc1ccc(N2C(=O)C3CCCN3C2c2ccc(Cl)cc2)cc1 (stereo unspecified)	0	-1
CCOc1ccc(NC(=O)C2CCCN(S(=O)(=O)c3c(C)nn(C)c3C)C2)cc1 (stereo unspecified)	96*	?
Cc1ccc(NC(=O)c2cc(C)on2)cc1	76*	1
CCN(CCNC(=O)Cn1c(=O)sc2ccccc21)c1ccccc1	-3	-2
COCCNC(=O)CN1C(=O)CSc2cc(S(=O)(=O)N3CCCCCC3)ccc21	-4	0
COc1cccc(Oc2cnc(N)nc2-c2ccc(OC)cc2O)c1	62*	0
COC(=O)c1ccccc1NC(=O)CN1C(=O)C2CCCN2c2ncc(Cl)cc21 (stereo unspecified)	3	49*
Cc1ccc2nc(NC(=O)C3CCCN(S(=O)(=O)c4cccc5nsnc45)C3)sc2c1 (stereo unspecified)	16	151*
O=C(Oc1cccc(Br)c1)c1cccnc1	-1	0
N#Cc1c(-c2ccccc2)nc(N2CCCCCC2)[nH]c1=O	-1	3
SMILES	QS inhibitor	26S disassembly
N#CCCSc1ccccc1NC(=O)c1ccc(S(=O)(=O)N2CCCC2)cc1	-5	0
CCOC(=O)C1=C(C)NC(C)=C(C(=O)OCC)C1c1cc(N)ccc1OC(F)F	0	1
Cc1ccc(C)c2[nH]c(=O)c(CN(CCN3CCCC3)C(=O)Nc3cccc(Cl)c3)cc12	84*	?
CN(C)c1ccc(C2C3C(=O)NC(=O)C3ON2c2ccc(Cl)cc2)cc1 (stereo unspecified)	2	0
Cc1ccc(S(=O)(=O)Nc2cc(C(=O)NCCN3CCCC3)ccc2N2CCCCC2)cc1	3	105*
COc1ccc(Nc2nc(-c3sc(N)nc3C)cs2)cc1	56*	-9
CCOC(=O)CNC(=O)c1cn(CC(C)C)c(=O)c2cc(OC)c(OC)cc12	1	-1
CC(=O)N1CCc2cc(S(=O)(=O)NC(CC(C)C)C(=O)Nc3ccc4c(c3)OCCO4)ccc21 (stereo unspecified)	-1	?
Cc1nc2ccc3nc(NC(=O)c4ccc5c(c4)OCCO5)sc3c2s1	-5	1
CCOC(=O)c1c(C)[nH]c(C(=O)Cn2c(=O)c3c(ncn3CC)n(Cc3ccccc3)c2=O)c1C	20	70*
CCOC(=O)c1c(COc2ccccc2)oc2ccc(O)cc12	5	.
CCOc1ccc(NC(=O)C2CCCN(S(=O)(=O)c3c(C)n[nH]c3C)C2)cc1 (stereo unspecified)	-3	-1
Cc1onc(-c2ccccc2)c1C(=O)N1CCCSC1=Nc1ccccc1	0	-1
O=C(CSc1ncnc2sc3c(c12)CCCCC3)NCc1ccco1	-1	2
Cc1ccnc(N2C(=O)OC(C)(C)C2(C)O)c1 (stereo unspecified)	-1	0
Cc1cc(NC(=O)C2CCCC2)nc2c1c(=O)oc1ccccc12	54*	1
CC1CCN(S(=O)(=O)c2ccc3c(c2)oc(=O)n3CC(=O)NCc2ccc3c(c2)OCO3)CC1	67*	4
COc1ccccc1CNC(=O)CS(=O)Cc1nc(-c2ccccc2C)oc1C (stereo unspecified)	0	165*
COc1ccccc1N1CSC2=C(C#N)C(c3ccc(SC)cc3)CC(=O)N2C1 (stereo unspecified)	-3	1
COc1ccccc1OCC(=O)Nc1oc(-c2ccccc2)c(-c2ccccc2)c1C#N	1	.
Cc1ccc(CNC(=O)CCNC(=O)Cn2ccc3ccccc3c2=O)o1	-12	-1
COC(=O)C1=C(C)NC(=O)CC1c1cccc(Cl)c1Cl (stereo unspecified)	8	-1
CC1CCC(NC(=O)CN2C(=O)C3CCCN3c3ncc(Cl)cc32)CC1 (stereo unspecified)	2	17
O=C(Nc1ccccc1)C1=C(O)CC(c2ccco2)CC1=Nc1ccccc1 (stereo unspecified)	9	47*
O=C(NCC(c1cccnc1)N1CCN(c2ccccc2F)CC1)c1cccc(Cl)c1 (stereo unspecified)	59*	-3
SMILES	QS inhibitor	26S disassembly
Cc1ccc(CNC(=O)C2CCN(S(=O)(=O)c3cccs3)CC2)o1	19	0
O=C1CC(c2cccc(Cl)c2)Cc2nc(N3CCN(c4ccccc4)CC3)ncc21 (stereo unspecified)	0	-3
CCNC(=O)c1cc2c(=O)n3cccc(C)c3nc2n1C	-3	-1
O=C(O)c1cccnc1SCc1ccccc1	-7	-1
CCc1ccc2[nH]c(=O)c(CN(CCCN3CCOCC3)C(=O)Nc3ccc(F)cc3)cc2c1	93*	.
Cc1ccc(S(=O)(=O)Nc2cc(C(=O)NCCN(C)C)ccc2N2CCCCC2)cc1	0	0
Cc1nc2c(ccc3nc(NC(=O)c4ccc5c(c4)OCCO5)sc32)s1	57*	0
CC(NC(=O)Cc1cccs1)C(c1cccs1)N1CCN(c2ccccc2F)CC1 (stereo unspecified)	-2	2
Cc1cc(C)c2cc(CN(CCN3CCCC3)C(=O)Nc3ccc(F)cc3)c(=O)[nH]c2c1	0	.
COc1cc2c(cc1OC)C(C(=O)Nc1ccc3c(c1)OCCO3)C(c1cccnc1)N(C)C2=O (stereo unspecified)	-2	0
N#Cc1cc2c(nc1SCC(=O)Nc1sc3c(c1C#N)CCC3)CCCCC2	21	105*
CCOc1ccc(C2N(c3ccc(OC)cc3)C(=O)C3CCCN32)cc1OC (stereo unspecified)	-1	-1
